Laboratory results published in PubChem BioAssay (Tox21).
Inconclusive results are not listed. The source made the active and inactive calls. The call rests on the fitted dose curve; in most records, active means well fitted curve in the direction sought with a large enough effect in the repeat runs; inconclusive means weak or mixed curves; inactive means no such curve, though single readings can be large; an effect the other way counts as inactive or inconclusive.

target: Nuclear receptor subfamily 1 group I member 2 (Homo sapiens) (UniProt O75469); experiment: CYP3A4 induction through human pregnane X receptor (PXR) by small molecules, qHTS assay (AID 1346984); conditions: DPX-2 HepG2 PXR, CYP3A4-luciferin luminescence, 24 h; series mostly up to 46.1 µM; activation: at the top concentration; further: nearly all actives have a fitted effect of over 40% in size
Summary of the method: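 DPX-2 reporter cells; 24h cpd, 37C; Luciferin-IPA 3uM final x3h; One-Glo 30 min RT; lumi read.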
On the % scale 0 is the no-effect control and ±100 the full control effect.

Structure (SMILES) | activation
CCCCCCCCCCCC[n+]1ccc2ccccc2c1 | -35% (inactive)
CCOc1ccc(S(=O)(=O)O)c2cccnc12 | -10.8% (inactive)
N=C(N)n1cccn1 | -14.1% (inactive)
CCN(CC)C(=O)c1cccnc1 | 7.2% (inactive)
CCN(CC)C(=O)[C@]1(c2ccccc2)C[C@@H]1CN | 3.24% (inactive)
O=C1c2ccccc2C(=O)C1c1ccc(F)cc1 | 26.6% (inactive)
CC(=NCc1ccccc1)c1ccccc1O | -1.03% (inactive)
O=C[C@H](O)[C@@H](O)[C@@H](O)[C@H](O)CO | 8.94% (inactive)
O=C(O)/C=C/C(=O)Nc1ccc(S(=O)(=O)Nc2nccs2)cc1 | -9.45% (inactive)
CNC(=O)C[C@@H](N)C(=O)N[C@@H](C(=O)N[C@@H]1C(=O)N2[C@@H]1SC(C)(C)[C@@H]2C(=O)O)c1ccc(O)cc1 | -14.3% (inactive)
NS(=O)(=O)c1cc(Cl)c(Cl)c(S(N)(=O)=O)c1 | 10.3% [at 20.6 µM] (inactive)
CC(C)CCC[C@@H](C)[C@H]1CC[C@H]2[C@@H]3CC=C4C[C@@H](O)CC[C@]4(C)[C@H]3CC[C@]12C | -1.89% (inactive)
CCOc1ccc(NC(=S)Nc2ccc(OCC)cc2)cc1 | -9.94% (inactive)
CO[C@H]1C[C@H](O[C@H]2[C@H](C)[C@@H](O[C@@H]3O[C@H](C)C[C@H](N(C)C)[C@H]3O)[C@@H](C)C[C@]3(CO3)C(=O)[C@H](C)[C@@H](O)[C@@H](C)[C@@H](C)OC(=O)[C@@H]2C)O[C@@H](C)[C@@H]1O | -9.95% [at 20.6 µM] (inactive)
CCN(CC)CCOC[C@H]1O[C@@H](O)[C@H](OCCN(CC)CC)[C@@H](O)[C@@H]1O | -2.56% (inactive)
Cc1cc(=O)c(C(=O)N[C@@H](C(=O)N[C@@H]2C(=O)N3C(C(=O)O)=C(CSc4nnnn4C)CS[C@H]23)c2ccc(O)cc2)c[nH]1 | -0.184% (inactive)

target: Nuclear receptor subfamily 1 group I member 2 (Homo sapiens) (UniProt O75469); experiment: Human pregnane X receptor (PXR) activation by small molecules, qHTS assay (AID 1346985); conditions: DPX-2 HepG2 CYP3A4-luciferase, 24 h; series mostly up to 38.3 µM; activation: at the top concentration; further: nearly all actives have a fitted effect of over 40% in size; further: potency means the concentration at half of the fitted maximal effect
Summary of the method: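 DPX-2 cells (HepG2 co-transfected with a PXR response element and a CYP3A4-promoter luciferase construct) were seeded at 2,000 per well, rested 5 hr at 37C, then exposed to DMSO-dissolved compounds for 24 hr. Activation was read as luciferase luminescence.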

Structure (SMILES) | activation | Potency
CCCCCCCCCCCC[n+]1ccc2ccccc2c1 | -11.2% (inactive) | 
CCOc1ccc(S(=O)(=O)O)c2cccnc12 | -4.2% (inactive) | 
N=C(N)n1cccn1 | 0.271% (inactive) | 
CCN(CC)C(=O)c1cccnc1 | 0.99% (inactive) | 
CCN(CC)C(=O)[C@]1(c2ccccc2)C[C@@H]1CN | 8.29% (inactive) | 
O=C1c2ccccc2C(=O)C1c1ccc(F)cc1 |  | 12.6 µM (active)
CC(=NCc1ccccc1)c1ccccc1O | 10.9% (inactive) | 
O=C[C@H](O)[C@@H](O)[C@@H](O)[C@H](O)CO | 21.3% (inactive) | 
O=C(O)/C=C/C(=O)Nc1ccc(S(=O)(=O)Nc2nccs2)cc1 | -1.51% (inactive) | 
CNC(=O)C[C@@H](N)C(=O)N[C@@H](C(=O)N[C@@H]1C(=O)N2[C@@H]1SC(C)(C)[C@@H]2C(=O)O)c1ccc(O)cc1 | -1.22% (inactive) | 
NS(=O)(=O)c1cc(Cl)c(Cl)c(S(N)(=O)=O)c1 | 5.34% [at 17.1 µM] (inactive) | 
CC(C)CCC[C@@H](C)[C@H]1CC[C@H]2[C@@H]3CC=C4C[C@@H](O)CC[C@]4(C)[C@H]3CC[C@]12C | -1.27% (inactive) | 
CCOc1ccc(NC(=S)Nc2ccc(OCC)cc2)cc1 | 5.82% (inactive) | 
CO[C@H]1C[C@H](O[C@H]2[C@H](C)[C@@H](O[C@@H]3O[C@H](C)C[C@H](N(C)C)[C@H]3O)[C@@H](C)C[C@]3(CO3)C(=O)[C@H](C)[C@@H](O)[C@@H](C)[C@@H](C)OC(=O)[C@@H]2C)O[C@@H](C)[C@@H]1O | 3.47% [at 17.1 µM] (inactive) | 
CCN(CC)CCOC[C@H]1O[C@@H](O)[C@H](OCCN(CC)CC)[C@@H](O)[C@@H]1O | -8.26% (inactive) | 
Cc1cc(=O)c(C(=O)N[C@@H](C(=O)N[C@@H]2C(=O)N3C(C(=O)O)=C(CSc4nnnn4C)CS[C@H]23)c2ccc(O)cc2)c[nH]1 | -5.24% (inactive) | 

target: Cytochrome P450 2D6 (Homo sapiens) (UniProt P10635); experiment: Cytochrome P450 Family 2 Subfamily D Member 6 (CYP2D6) small molecule antagonists: luciferase reporter qHTS assay (AID 1671196); conditions: P450-Glo CYP2D6 enzyme assay, luciferin luminescence, 1 h; series mostly up to 115 µM; activity change, negative = inhibition: at the top concentration; further: nearly all actives have a fitted effect of over 50% in size; further: potency means the concentration at half of the fitted maximal effect
Sequence (P10635 whole entry, looked up): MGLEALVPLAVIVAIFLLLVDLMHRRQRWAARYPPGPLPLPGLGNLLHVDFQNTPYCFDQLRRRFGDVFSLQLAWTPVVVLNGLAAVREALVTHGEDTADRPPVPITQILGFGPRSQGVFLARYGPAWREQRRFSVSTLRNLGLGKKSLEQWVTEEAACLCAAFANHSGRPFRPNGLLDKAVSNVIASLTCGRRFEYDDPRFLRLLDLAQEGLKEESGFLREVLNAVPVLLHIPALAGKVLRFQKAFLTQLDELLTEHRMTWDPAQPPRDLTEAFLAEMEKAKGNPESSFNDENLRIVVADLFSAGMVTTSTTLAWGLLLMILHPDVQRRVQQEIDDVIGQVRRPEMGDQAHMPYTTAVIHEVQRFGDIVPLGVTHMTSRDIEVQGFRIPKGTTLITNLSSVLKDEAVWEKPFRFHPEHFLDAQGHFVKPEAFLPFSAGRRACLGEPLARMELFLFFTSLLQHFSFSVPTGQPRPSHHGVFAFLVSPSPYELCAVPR
Summary of the method: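 Inhibition of CYP2D6 was gauged by loss of luminescence, since light produced tracks the luciferin generated from a proluciferin substrate. A 10 min room-temperature preincubation preceded 1 h NADPH-supported turnover.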

Structure (SMILES) | activity change, negative = inhibition | Potency
Nc1c(Br)cc([N+](=O)[O-])cc1Br | -5.03% (inactive) | 
O=C1OC(=O)c2cc(-c3ccc4c(c3)C(=O)OC4=O)ccc21 | -19.8% (inactive) | 
CCSCC | -0.484% (inactive) | 
Cc1c(Cl)c(=O)oc2cc(O)ccc12 | -14.5% (inactive) | 
CCCCCCCCOC(=O)c1cc(O)c(O)c(O)c1 |  | 11.2 µM (active)
CN1CCN(CCCN2c3ccccc3Sc3ccc(Cl)cc32)CC1 |  | 0.275 µM (active)
Nc1ccc(Cl)c([N+](=O)[O-])c1 | -9.83% (inactive) | 
CC/C(=C(/c1ccc(O)cc1)c1ccc(OCCN(C)C)cc1)c1ccccc1 |  | 18.6 µM (active)
CSc1ccc(O)cc1C | -3.16% (inactive) | 
C=CCc1cc(S(=O)(=O)c2ccc(O)c(CC=C)c2)ccc1O |  | 6.33 µM (active)
CCCC(=O)c1cc(O)c(O)cc1O |  | 51.7 µM (active)
CN1CCN(c2ccccc2/C=C2\SCCN(c3ccc(Cl)c(Cl)c3)C2=O)CC1 |  | 7.1 µM (active)
c1ccc(C[P+](c2ccccc2)(c2ccccc2)c2ccccc2)cc1 |  | 0.252 µM (active)
CCN(CC)c1ccc(C=O)cc1 | -18.5% (inactive) | 
COc1cccc(-c2ccc(/C=C\CN3CCCCCC3)cc2Cl)c1 |  | 2.51 µM (active)

target: Cytochrome P450 2C19 (Homo sapiens) (UniProt P33261); experiment: Cytochrome P450 Family 2 Subfamily C Member 19 (CYP2C19) small molecule antagonists: luciferase reporter qHTS assay (AID 1671197); conditions: P450-Glo CYP2C19 enzyme, luciferin luminescence, 1 h; series mostly up to 115 µM; activity change, negative = inhibition: at the top concentration; further: nearly all actives have a fitted effect of over 65% in size; further: potency means the concentration at half of the fitted maximal effect
Sequence (P33261 whole entry, looked up): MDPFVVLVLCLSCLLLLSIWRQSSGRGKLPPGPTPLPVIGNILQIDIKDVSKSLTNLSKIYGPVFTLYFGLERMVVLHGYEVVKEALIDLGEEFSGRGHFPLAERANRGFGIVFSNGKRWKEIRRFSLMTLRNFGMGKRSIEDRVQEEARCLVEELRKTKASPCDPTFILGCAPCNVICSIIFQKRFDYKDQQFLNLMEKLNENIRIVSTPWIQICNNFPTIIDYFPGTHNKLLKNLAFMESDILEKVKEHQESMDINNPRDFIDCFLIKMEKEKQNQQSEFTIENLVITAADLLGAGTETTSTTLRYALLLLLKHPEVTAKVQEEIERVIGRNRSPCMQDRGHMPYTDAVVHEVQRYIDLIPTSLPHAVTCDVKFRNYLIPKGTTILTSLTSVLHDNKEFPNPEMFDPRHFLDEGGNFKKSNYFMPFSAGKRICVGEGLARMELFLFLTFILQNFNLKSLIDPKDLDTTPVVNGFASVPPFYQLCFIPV
Summary of the method: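 CYP2C19 P450-Glo, 1536-well qHTS. Cpd + enzyme/proluciferin substrate 10 min RT; + NADPH regen, 37C 1 h; stop with luciferin detection reagent, 20 min RT, luminescence (RLU). Pos ctrl ketoconazole.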

Structure (SMILES) | Potency | activity change, negative = inhibition
Nc1c(Br)cc([N+](=O)[O-])cc1Br | 79.6 µM (active) | 
O=C1OC(=O)c2cc(-c3ccc4c(c3)C(=O)OC4=O)ccc21 | 8.94 µM (active) | 
C=Cc1ccc(O)c(OC)c1 | 79.6 µM (active) | 
CCCCCc1ccc(O)cc1 | 22.4 µM (active) | 
CCSCC |  | -20.8% (inactive)
CCCCCCCCOC(=O)c1cc(O)c(O)c(O)c1 | 5.64 µM (active) | 
Nc1ccc(Cl)c([N+](=O)[O-])c1 |  | 13.4% (inactive)
CC/C(=C(/c1ccc(O)cc1)c1ccc(OCCN(C)C)cc1)c1ccccc1 | 37.2 µM (active) | 
Cc1ccc(Cl)c(N)c1Cl |  | 13.7% (inactive)
CC/C=C\C/C=C\C/C=C\CCCCCCCC(=O)OC | 56.4 µM (active) | 
C=CCc1cc(S(=O)(=O)c2ccc(O)c(CC=C)c2)ccc1O | 2.24 µM (active) | 
CCCC(=O)c1cc(O)c(O)cc1O | 20 µM (active) | 
CN1CCN(c2ccccc2/C=C2\SCCN(c3ccc(Cl)c(Cl)c3)C2=O)CC1 | 5.03 µM (active) | 
CCN(CC)c1ccc(C=O)cc1 | 15.9 µM (active) | 
COc1cccc(-c2ccc(/C=C\CN3CCCCCC3)cc2Cl)c1 | 44.6 µM (active) | 
